Measurements as given in PubChem BioAssay (NCI).
The panel holds about 83,000 compounds, 20% with a hit somewhere; the sample as a whole holds those more often.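 Values shown are percent growth following 48 h exposure of cells in 96-well plates to a single concentration of compound; below 10 was considered active.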 A number with no mark means an inactive call. Active and inactive are the calls of the source.

Legend:
Experiment in all cases: NCI-60 one-dose screen, 48 h (100 = growth as untreated, 0 = no growth, -100 = all killed)
Conditions in all cases: 10 µM unless noted
T-47D breast = tested on: T-47D breast
BT-549 breast = tested on: BT-549 breast
MDA-MB-435 melanoma = tested on: MDA-MB-435 melanoma
SW-620 colon = tested on: SW-620 colon
MCF7 breast = tested on: MCF7 breast
HCT-116 colon = tested on: HCT-116 colon
HCC-2998 colon = tested on: HCC-2998 colon
KM12 colon = tested on: KM12 colon

Structure (SMILES) | growth (T-47D breast) | growth (BT-549 breast) | growth (MDA-MB-435 melanoma) | growth (SW-620 colon) | growth (MCF7 breast) | growth (HCT-116 colon) | growth (HCC-2998 colon) | growth (KM12 colon)
CCn1c2ccc(O)cc2c2c(C)c3c[n+](C(C)C)ccc3c(C)c21 | -15.4% (active) | 9.02% (active) | 28.5% | 25.6% | 17.8% | 37.3% | 42.6% | 15%
C=CCCC(=O)N1C=CC(=O)[C@H](O)[C@@H]1/C=C/c1ccccc1 | 39.7% [100 µM] | 59.6% [100 µM] | 59.6% [100 µM] | 40.6% [100 µM] | 19.3% [100 µM] | 18.5% [100 µM] | 42.5% [100 µM] | 33.3% [100 µM]
COC(=O)/C(CCC=C(C)C)=C1\[C@@H](OC(C)=O)C[C@@]2(C)[C@H]1CC(=O)[C@H]1[C@@]3(C)CCC(N4CCCC4)[C@@H](C)[C@@H]3CC[C@@]12C (stereo not given in full) | 94.9% | 92.5% | 97.5% | 103% | 74.6% | 84.9% | 114% | 105%
O=C1c2cc3c(cc2-c2c1c1ccc(Cl)cc1c(=O)n2C[C@H](O)CO)OCO3 | -6.44% (active) | 1.39% (active) | -59.7% (active) | -4.07% (active) | -1.79% (active) | -25.6% (active) | 4.32% (active) | -14.4% (active)
COc1ccc2c(c1)c(-c1cc(-c3cn(C)c4ccc(OC)cc34)on1)cn2C | 80.9% | 127% | 116% | 91.8% | 89% | 89.1% | 101% | 106%
N=C(N)c1ccc(-c2ccc(-c3ccc(F)cc3)s2)s1 | -38.2% (active) | 80% | -88.7% (active) | -65.2% (active) | -67% (active) | -57.3% (active) | -73.3% (active) | -76.1% (active)
CCN(CC)CCCNCc1cc(-c2ccccc2)nc2cc(Cl)ccc12 | -82.5% (active) | 40.1% | -39.7% (active) | -0.394% (active) | 23% | -16.5% (active) | -29.1% (active) | 14.5%
COc1ccc(C2=Nc3c/c(=C\c4c(O)[nH]c5cc(Cl)ccc45)ccc3=N2)cc1 | 71.7% | 77.5% | 3.01% (active) | 57.9% | 36.2% | 70.7% | 73.6% | 49.5%
CN1CCN(Cc2ccc(NC(=O)c3cncc(C#Cc4cncc5ncccc45)c3)cc2C(F)(F)F)CC1 | 60.9% | 38.6% | 10.6% | -26.7% (active) | 13.7% | -58.3% (active) | 13.9% | 10.7%
O=C1Nc2ccccc2/C1=C/c1cn(C[C@@H](O)Cn2c3ccccc3c(=O)c3ccccc32)c2ccccc12 | 62.7% | 73.3% | 85.1% | 78.7% | 45.9% | 57.7% | 76.1% | 68.2%
COc1ccc(C(c2cc(OC)c(OC)c(OC)c2)N2CCCC2)cc1 (stereo not given) | 89.8% | 81.6% |  | 47.8% | 64.1% | 62.3% | 89.1% | 43.9%
CCOc1ccc(/C=N\N=C\c2ccc(OCC)cc2)cc1 | 94.7% | 87.7% |  | 52.8% | 67.5% | 45.5% | 98% | 98.1%
Cc1cc(F)ccc1S(=O)(=O)Nc1cc(-c2c(O)ccc3ccccc23)c(O)c2ccccc12 | 7.54% (active) | 30.1% |  | 25.8% | 30.1% | 5.49% (active) | -3.54% (active) | 3.55% (active)
N#CCC1=NC(c2cccs2)=Nc2ccccc2S1 | 69.7% | 86.6% |  | 97.8% | 96.8% | 80.8% | 92.5% | 94.9%
CCOC(=O)c1c(NC(=O)c2ccc(OC)cc2)sc2c(CN(C)C)c(O)ccc12 | 77.3% | 95.5% |  | 70.4% | 70.4% | 51.3% | 23.1% | 81.8%
CCCCn1sc(=O)n(Cc2ccc(CNC(=O)OCc3ccc4c(Br)cc(Br)c(O)c4n3)cc2)c1=O | 69.9% | -16.2% (active) | -35.4% (active) | 24.5% | 12% | 7.95% (active) | 24.8% | 2.42% (active)

Structure (SMILES) | growth (T-47D breast) | growth (BT-549 breast) | growth (MDA-MB-435 melanoma) | growth (SW-620 colon) | growth (MCF7 breast) | growth (HCT-116 colon) | growth (HCC-2998 colon) | growth (KM12 colon)
C=NNc1ccccc1 | 90.6% | 91.6% |  | 102% | 83.3% | 80.7% | 94.5% | 80.5%
COc1cc2c3c(c1O)-c1ccccc1[C@@H]1OC(=O)N(CC2)[C@H]31 | 89.6% | 111% | 107% | 105% | 90% | 99.3% | 96.8% | 108%
CCCn1c(=S)sc2c1nc(C)n1c(Nc3ccccc3)nnc21 | 15.6% | 76.2% |  | 104% | 77% | 59.1% | 78.3% | 96.5%
CC(=O)Nc1c(Cl)cc(Cl)c2c1Cc1cc([N+](=O)[O-])ccc1-2 | 70.6% | 92.7% |  | 80.6% | 76.8% | 45.8% | 94.3% | 86.4%
O=C(CN1CCN(c2cc3c(cc2F)c(=O)c(C(=O)O)cn3C2CC2)CC1)N/N=C/c1ccncc1 | 96.8% | 95.7% | 97.5% | 97.4% | 92.4% | 104% | 110% | 101%
O=C1/C=C/[C@@H](O)[C@@H]2C[C@@H](O)C[C@H]2/C=C/CCC[C@H](CCOCc2ccccc2)O1 | 15.6% | 7.15% (active) |  | -23.8% (active) | -10.3% (active) | -71.1% (active) | 3.47% (active) | -60.5% (active)
Cn1c(=O)c2c(nc(NC3=NS(=O)(=O)c4ccccc43)n2Cc2ccccc2)n(C)c1=O | 115% | 106% | 101% | 102% | 88.7% | 103% | 107% | 99.9%
CC(C)CN1CC(C(=O)Nc2ccc3c(c2)-c2ccccc2C3)CC1=O (stereo not given) | 61.5% [50 µM] | 65% [50 µM] |  | 93.3% [50 µM] | 52.9% [50 µM] | 64.1% [50 µM] | 64.4% [50 µM] | 74% [50 µM]
N#Cc1nc2c(S(=O)(=O)c3ccccc3)c(N)n(Cc3cccnc3)c2nc1C#N | 58.6% | 65.4% |  | 77.7% | 91.3% | 98.2% | 104% | 102%
COc1ccc(C(O)c2cc3c(N)c(C(=O)Nc4cccc(Cl)c4)sc3nc2C)cc1 (stereo not given) | 42.2% | 38.3% |  | 27.1% | 15.1% | 10.3% | -19.9% (active) | 9.91% (active)
Cc1ccc(-c2nc(C(Cl)Cl)nc3cc(C)nn23)cc1 | 40.9% | 55.5% |  | -28.5% (active) | 20.6% | 6.95% (active) | -69.3% (active) | -9.44% (active)
COc1cc2oc(-c3cccc(NC(=O)c4ccc5c(c4)OCO5)c3)cc(=O)c2c(OC)c1OC | 26.3% | 41.4% |  | 64% | 43.6% | 35.5% | 53.1% | 51.3%
O=C1CCCc2nc3sc4c(=O)n(-c5ccccc5Cl)nnc4c3cc21 | 83.8% | 102% | 102% | 102% | 90.4% | 96% | 118% | 107%
C#CC#CC#CC#CC#CC#CC#CC#CCC1OCC(COC(=O)O[C@@H](C(=O)O[C@H]2C[C@@]3(O)[C@@H](OC(=O)c4ccccc4)[C@@H]4[C@]5(OC(C)=O)CO[C@@H]5C[C@H](O)[C@@]4(C)C(=O)[C@H](OC(C)=O)C(=C2C)C3(C)C)[C@@H](NC(=O)c2ccccc2)c2ccccc2)O1 (stereo not given in full) | 36.6% | 14.5% |  | 24.1% | 16.1% | 9.48% (active) | 1.97% (active) | 6.73% (active)
COc1ccc2c(O)c(/C=C3\N=Nc4ccccc43)oc2c1C[C@H]1CCNC[C@H]1F | 83.3% | 71.2% |  | 15.6% | 12.1% | 26.7% | 49.7% | 2.5% (active)
Cc1nc2sc(C(=O)Nc3ccc(Cl)cc3)c(N)c2cc1C(O)c1ccccc1 (stereo not given) | 40.8% | 59.2% | -12.6% (active) | 25.1% | 21.1% | 25.9% | 62.5% | 21.7%
